Screens deposited in PubChem BioAssay by National Center for Advancing Translational Sciences (NCATS).
This is a sample that favours compounds with a hit; in the whole collection about 7.2% have one here.
HCV inh: qHTS Assay for Inhibitors of Hepatitis C Virus (HCV); Huh7.5.1 HCVcc-Cre infection, luciferase reporter, 44 h; Potency, µM (highest dose often 41.8 µM), for inactives: at the highest dose activity change, negative = inhibition, actives largely listed as inhibitors; 340,000 tested, 3.4% active; AID 651820, 2012
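A cell-based infection assay in which seeded cells (1,000 per well) receive test compound after 4 h, are inoculated with HCVcc-Cre at approximately 0.5 moi, and are incubated 44 h before luminescence detection.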
Marburg entry inh: qHTS for inhibitors of binding or entry into cells for Marburg Virus; Marburg virus pseudotyped entry inhibition, cell reporter; Potency, µM (top dose mostly 37.8 µM), for inactives: top-dose activity change, negative = inhibition, usual class: inhibitors; 300,000 tested, 1.8% active; AID 540276, 2011; calls by dose curve; tested in HEK293 cells
RE007 growth inh: qHTS Assay for Inhibitors of the HIV-1 protein Vpr. S. pombe RE007 Vpr strain, BacTiter-Glo ATP luminescence, 24 h. Potency, µM (doses to about 92.2 µM), for inactives: at the highest dose activity change, negative = less growth, hits mostly inhibitors. 360,000 tested, 0.21% active. AID 651644, 2012; active means well fitted falling curve with a large enough effect; inconclusive means small, poorly fitted or top-dose-only effect; inactive means no such curve, though single readings can be large or run the other way; further: nearly all actives have a fitted effect of over 50% in size
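Fission yeast strain RE007, carrying one chromosomally integrated HIV-1 vpr copy, was seeded at OD 0.01 in PMG+AL medium with 23 nL pinned compound. After 24 h at 30 °C and 99% humidity, viability was read by BacTiter-Glo luminescence.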
LASV entry inh: qHTS for Inhibitors of binding or entry into cells for Lassa Virus; Lassa virus pseudotype entry inhibition, cell reporter; Potency, µM (titrated, usually from 37.9 µM), inactives show at the highest dose activity change, negative = inhibition, usual class: inhibitors; 300,000 tested, 1.2% active; AID 540256, 2011; calls by dose curve; tested in HEK293 cells; further: nearly all actives have a fitted effect of over 50% in size
Sm TGR block: qHTS Assay for the Inhibitors of Schistosoma Mansoni Peroxiredoxins. Schistosoma mansoni thioredoxin glutathione reductase (TGR), Q962Y6. AID 485364, 2010. 360,000 tested, 3% active. purified TGR, DTNB reduction, TNB absorbance 405 nm. Potency, µM (titrated, usually from 114 µM), inactives show at the highest dose activity change, negative = inhibition, actives largely listed as inhibitors; further: nearly all actives have a fitted effect of over 60% in size
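TGR 20 nM + NADPH 100 uM (dispensed conc.), cpd preinc 15 min RT; start with NADPH (500 uM addition) then DTNB (15 mM addition). Kinetic TNB absorbance, 405 nm filter. Four-parameter Hill fit across titration.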
FMDV antiviral: High Throughput Screening for Foot and Mouth Disease Virus Antivirals; Potency, µM (top dose mostly 57.9 µM), inactives show at the top dose activity change, negative = inhibition, actives largely listed as inhibitors; FMDV antiviral cell-based qHTS; 410,000 tested, 1.2% active; calls by dose curve; tested in HEK293T cells; further: read-out not given here; nearly all actives have a fitted effect of over 45% in size
Active calls of the source: *; ? = inconclusive; . = no result given; [ ] = remark or other dose. Unless noted, the call rests on the fitted dose curve; in most records, active means well fitted curve in the direction sought with a large enough effect; inconclusive means small, poorly fitted or top-dose-only effect, or another doubt; inactive means no such curve, though single readings can be large; an effect the other way counts as inactive or inconclusive. On the % scale 0 is the no-effect control and ±100 the full control effect; potency means the concentration at half of the fitted maximal effect.

SMILES | HCV inh | Marburg entry inh | RE007 growth inh | LASV entry inh | Sm TGR block | FMDV antiviral
Cn1nc(CC(=O)Nc2ccc3c(c2)OCCO3)c2ccccc2c1=O | 6.3µM* | ? | 28% | -29% | -5% | ?
FC(F)(F)c1nc2ccccc2n2c(-c3ccc(Cl)cc3Cl)nnc12 | 4% | 4% | 4% | 15% | 2% | -8%
CN(C)c1cc(-c2ccc(Cl)c(Cl)c2)oc(=O)c1Cl | -8% | . | 7% | . | 40µM* | 14%
O=C(NCCc1ccccc1)c1cccc2c1C(=O)N(C1CCCCC1)C2 | -12% | 20%[46.1 µM] | -7% | -3%[46.1 µM] | 13% | -15%
COc1cc(NC(=S)NC2CC2)c(OC)cc1Cl | -23% | 0% | 12% | -3% | 40µM* | -1%
Cc1ccc(N/C=C/C(=O)c2ccco2)c(O)c1 | 6% | . | -15% | . | -14% | 0%
CCOC(=O)c1sc(NS(=O)(=O)c2ccccc2)nc1C | 15% | 8% | 8% | 1% | -28% | .
COc1cc([N+](=O)[O-])ccc1NC(=O)N1CCN(c2cc(-c3noc(C)n3)ccc2C)CC1 | . | . | . | -17%[46.1 µM] | 6% | -27%
CCOc1ccc(C(c2c(O)cc(C)n(Cc3ccco3)c2=O)N2CCN(C)CC2)cc1 (stereo unspecified) | . | . | . | ? | 7.9µM* | -16%
Cc1cccc(N2CCN(C(=O)Cn3cccc3)CC2)c1C | -22% | . | -7% | . | 50µM* | -12%
O=C(CSc1nc2ccccc2nc1Cc1ccc(Cl)cc1)N1CCN(c2ccccc2F)CC1 | . | . | . | 1%[46.1 µM] | 5% | -21%
N#Cc1cc(Oc2cccc3cccnc23)c(-n2nnc3ccccc32)cc1C#N | ? | ? | -24% | ? | ? | 16µM*
Cc1ccc(NC(=O)Cc2nn(C)c(=O)c3ccccc23)cc1F | ? | ? | 9% | -8% | 9% | ?
COc1ccc(C2CC(=O)c3cnc4c(-c5ccccc5)c(C)nn4c3C2)cc1OC (stereo unspecified) | . | 7%[46.1 µM] | . | 8%[46.1 µM] | -1% | -21%
CCCCNC(=S)N1CCn2cccc2C1c1ccc(F)cc1 (stereo unspecified) | -14% | 6.3µM* | 1% | 13µM* | -24% | -15%
Cc1cccc(C)c1NC(=O)c1ccc([N+](=O)[O-])s1 | 10µM* | -8% | -7% | 5% | -9% | -19%
COc1cccc(CNC(=O)c2c(OC)cc(=O)n3c2CCN(C(=O)c2cc(C)ccc2C)CC3)c1 | . | . | . | . | . | 18%
COc1ccc(C2NC3=C(CCCC3)C(C#N)(C#N)C2(C#N)C#N)cc1 (stereo unspecified) | . | 5% | . | . | 1.8µM* | .
CC(=O)NC(c1ccco1)c1cc(Cl)c2ccc(N(C)C)nc2c1O (stereo unspecified) | . | . | . | . | 4µM* | .
CN(CCC1CCCCO1)C(=O)CCc1nnc(CCc2ccccc2)o1 (stereo unspecified) | 1% | ? | 0% | 30% | -25% | 56%
COc1ccccc1Nc1ncc(C(=O)N2CCC(C(N)=O)CC2)c2ccccc12 | -5% | 19% | -5% | 2% | -26% | 13%
COC(=O)/C(C(C)=O)=C(\C=C\N(C)C)N(C)C | -9% | 15% | 4% | 7% | -17% | .
O=C(O)c1cccc(N/N=C/c2cc(Br)cc(Br)c2O)c1 | 3% | 26% | ? | 12% | -8% | 21%
O=c1[nH]c2ccccc2c(O)c1SCCO | 23% | 9%[46.1 µM] | 3% | -19%[46.1 µM] | 13% | -7%
Cc1ccc2nc(-c3ccccc3)c(Cc3ccsc3)n2c1 | . | . | ? | . | . | -2%
SMILES | HCV inh | Marburg entry inh | RE007 growth inh | LASV entry inh | Sm TGR block | FMDV antiviral
Cc1cc(C)c2oc(C(=O)Nc3c(C(=O)c4ccc(F)cc4)oc4ccccc34)cc(=O)c2c1 | . | ? | . | ? | 1% | -16%
Cc1ccc(NC(=O)/C(=C\c2ccco2)NC(=O)c2ccco2)cc1 | 19% | 10%[46.1 µM] | -7% | -2% | 45µM* | 13%
O=C(CSCc1cnn(-c2ccccc2)c1-n1cccc1)NCc1ccccc1F | . | 0%[46.1 µM] | . | -20%[46.1 µM] | 0% | -15%
COC(=O)N1C(=O)[C@](CC(C)C)(c2ccccc2)N1C(=O)OC | -7%[8.37 µM] | . | 2% | . | 7.9µM* | 35µM*
CCN1CCN(C(c2ccccc2F)c2c(O)cc(C)n(CCOC)c2=O)CC1 (stereo unspecified) | . | . | . | 7%[46.1 µM] | 7.9µM* | -22%
COc1ccc(C(=O)CN2CCN(c3ccc(Cl)cc3)CC2)cc1OC | -17% | . | 5% | . | 35µM* | ?
Cc1ccc(-c2nnc(Nc3cccc(C(F)(F)F)c3)c3ccccc23)cc1S(=O)(=O)N1CCOCC1 | . | . | . | -9%[46.1 µM] | -1% | -17%
COc1ccc(-c2ccc(CCC(=O)O)n2NC(N)=O)cc1 | 13% | . | 3% | . | 45µM* | -16%
CC(C)OC(=O)C(C(=O)C(F)(F)F)c1cc(NS(=O)(=O)c2ccc3c4c(cccc24)C(=O)N3)ccc1O (stereo unspecified) | . | ? | . | -27%[46.1 µM] | -16% | -7%
Nc1ccc(Nc2nc(-c3ccncc3)cs2)cc1 | 7.9µM* | ? | -7% | ? | 7% | 15%
O=C(c1ccc2c(c1)N(Cc1cccc(Cl)c1)C(=O)c1ccccc1S2=O)N1CCC(Cc2ccccc2)CC1 (stereo unspecified) | . | . | . | ? | 4% | 0%
COc1ccc(OC)c(-c2noc(CSc3nnc(-c4ccccc4)n3-c3ccccc3)n2)c1 | . | 0%[46.1 µM] | . | -7%[46.1 µM] | 0% | ?
O=S(=O)(c1cccs1)N1CN(Cc2ccco2)c2nc3ccccc3nc21 | -7% | -8%[46.1 µM] | 13% | -1% | ? | 8%
C[C@H](NC(=O)CSc1nc2c(cc1C#N)CN(C)CC2)c1ccccc1 | . | 18% | . | . | . | .
COc1cc(OC)c(OC)cc1CN1CCOc2ccc(CN3CCN(C(C)=O)CC3)cc2C1 | . | . | . | . | . | -30%
O=C(Nc1cc(C(F)(F)F)ccc1N1CCOCC1)c1cccs1 | ? | ? | 0% | -9% | -4% | -27%
CCN1C(=NCCc2cccs2)N[C@@H](CCc2ccccc2)[C@H](C(=O)NCCc2cccs2)[C@H]1C | . | ? | . | . | -18% | .
